Tested on: CG7945
Test: MAPPIT interaction score (arbitrary units); higher = stronger binary interaction signal, active = hit call of the paper
Settings: MAPPIT configuration: N-C; pair source set: Lit-BM-16;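 active = MAPPIT score above the 99th percentile of random reference set scores in the same batch; inactive = at or below it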
Protocol: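 MAPPIT in HEK293T cells: Drosophila bait and prey ORFs (from the FlyBi ORF collection) were co-transfected in quadruplicate, with two wells stimulated by erythropoietin. Interaction-dependent JAK-STAT activation was read out with a STAT-responsive firefly luciferase reporter. Positive calls use the 99th percentile of random reference set (RRS) scores within each batch […]. Batches Dvs01 and Dvs02 used the N-N configuration and Dvs04 the N-C configuration. Pairs come from FlyBi screens, CuraGen, DPiM, Finley Y2H, Lit-BM-16, Lit-BS-16 and RRS.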
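Note: HEK293T cells with Epo stimulation, STAT-responsive firefly luciferase reporter, fold induction versus unstimulated cells divided by the larger fold induction of two negative controls lacking either bait or prey.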

| Substance | MAPPIT interaction score |
| --- | --- |
| DnaJ-1 | 1.15 (inactive) |

Reference: the supplement of paper PMC10105736
